Assay outcomes: PubChem BioAssay, several laboratories
Rows were chosen to be rich in hits. Some 27% of all compounds tested hit in one or more screens of this group.
CYP2C19 inhib – blockers of cytochrome P450 2C19 activity – biochemical, luminescence, ADME assay, primary screen. CYP2C19 Supersomes, luciferin-H EGE luminescence, 30 min. inhibition, % at 5 µM. 21% of 96,000 active. AID 778, 2007;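 active = CYP2C19 inhibition above a set limit at 5 µM in the primary screen, cut at about 50% in these data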;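 note: plate controls were negative control wells for no effect and 2.5 mM tranylcypromine positive control for full effect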
CYP2C9 inh – blockers of cytochrome P450 2C9 activity – biochemical, luminescence, ADME assay, primary screen; inhibition, % at 5 µM; AID 777, 2007; CYP2C9 Supersomes, luciferin-H conversion; 20% of 96,000 active; P11712;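 active = blocking of liver enzyme CYP2C9 beyond about 50% at 5 µM, limit read from the data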
Target sequence (P11712 whole entry, looked up): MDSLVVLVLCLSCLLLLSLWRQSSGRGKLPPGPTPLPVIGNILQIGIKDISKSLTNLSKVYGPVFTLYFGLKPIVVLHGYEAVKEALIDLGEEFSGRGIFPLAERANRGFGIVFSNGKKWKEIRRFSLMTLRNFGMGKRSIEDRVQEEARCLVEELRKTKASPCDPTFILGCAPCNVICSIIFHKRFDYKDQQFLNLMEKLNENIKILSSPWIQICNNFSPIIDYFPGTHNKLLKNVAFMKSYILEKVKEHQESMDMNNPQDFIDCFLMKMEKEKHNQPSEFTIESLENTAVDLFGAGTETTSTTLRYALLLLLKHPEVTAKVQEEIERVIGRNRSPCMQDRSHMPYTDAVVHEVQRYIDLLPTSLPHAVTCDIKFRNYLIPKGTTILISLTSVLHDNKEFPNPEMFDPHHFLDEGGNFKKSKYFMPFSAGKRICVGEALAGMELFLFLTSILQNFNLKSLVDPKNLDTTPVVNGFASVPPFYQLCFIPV
CYP2C19 act – human CYP2C19 activators, primary screen, biochemical, luminescence. 96,000 tested, under 10 active. AID 1025, 2008. activation factor at 5 µM. recombinant CYP2C19, luciferin-H EGE luminescence; active compounds read high; 0 = fully inhibited enzyme, 1 = untreated enzyme. Cytochrome P450 2C19 (Homo sapiens), P33261;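 active = activation factor of at least 2 at 5 µM in the primary screen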;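 note: 0 = wells with 2.5 mM tranylcypromine and 1 = vehicle-only wells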
sEH activator – soluble epoxide hydrolase activators, primary screen, biochemical, human sEH; purified human sEH enzymatic activity, activator screen; activation, % at 2 µM; 0.04% of 91,000 active; in the data active = activation above about 37%
sEH inh – soluble epoxide hydrolase inhibitors, primary screen, biochemical, human sEH; Bifunctional epoxide hydrolase 2 (Homo sapiens), P34913; recombinant human sEH enzymatic activity assay; inhibition, % at 2 µM; 0.34% of 91,000 active; AID 707, 2007; in the data active = inhibition above about 80%
CYP2C9 activ – human CYP2C9 activators, primary screen, biochemical, luminescence. Cytochrome P450 2C9 (Homo sapiens), P11712. recombinant CYP2C9, luciferin-H conversion; active compounds read high; factor 1 = untreated enzyme, 0 = blocked. activation factor at 5 µM. 1.4% of 96,000 active. AID 1024, 2008;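 active = activation factor of 2 or more for CYP2C9 at a 5 µM dose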;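 note: 0 = sulfaphenazole-blocked wells and 1 = vehicle-only wells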
The depositor's hits bear a star.

`COc1cc(OC)c(CN2CCN(c3ccc(F)cc3)CC2)cc1Br` gave CYP2C19 inhib 78*, CYP2C9 inh 11, CYP2C19 act 0.2 and CYP2C9 activ 0.9.
`COC(=O)c1ccc(NC2CC(=O)N(c3ccccc3C)C2=O)cc1` (stereo not drawn) gave CYP2C19 inhib 60*, CYP2C9 inh 20, CYP2C19 act 0.4, sEH activator 9, sEH inh -10 and CYP2C9 activ 0.8.
Screening CCOc1ccc(S(=O)(=O)N(CC(=O)N/N=C/c2cccs2)c2ccc(C)cc2)cc1 returned CYP2C19 inhib 53*, CYP2C9 inh 7, CYP2C19 act 0.5, sEH activator 0, sEH inh -2 and CYP2C9 activ 0.9.
`O=C(CN(Cc1ccco1)S(=O)(=O)c1cccs1)Nc1ccccc1C(F)(F)F` gave CYP2C19 inhib 90*, CYP2C9 inh 79*, CYP2C19 act 0.1 and CYP2C9 activ 0.2.
For COC(=O)Nc1sc2c(c1C(=O)N1CCOCC1)CCC(C)C2 (stereo not drawn) the results were CYP2C19 inhib 1, CYP2C9 inh -8, CYP2C19 act 1, sEH activator -9, sEH inh 12 and CYP2C9 activ 1.1.
`O=S(=O)(Nc1ccncc1)c1ccccc1` gave CYP2C19 inhib 0, CYP2C9 inh 7, CYP2C19 act 1, sEH activator -5, sEH inh 5 and CYP2C9 activ 0.9.
For O=C(Cn1cccc1)N1CCN(c2ccc(F)cc2)CC1 the results were CYP2C19 inhib 73*, CYP2C9 inh 12, CYP2C19 act 0.3, sEH activator -12, sEH inh 11 and CYP2C9 activ 0.9.
`O=C(O)Cc1ccc2c(c1)N(S(=O)(=O)c1cccc(C(F)(F)F)c1)CC(C(=O)O)O2` (stereo not drawn) gave CYP2C19 inhib 1, CYP2C9 inh 3, CYP2C19 act 1, sEH activator 10, sEH inh -10 and CYP2C9 activ 1.
Screening CCCn1c(SCC(=O)NC(=O)NCc2ccco2)n[nH]c1=O returned CYP2C19 inhib 9, CYP2C9 inh 21, CYP2C19 act 0.9, sEH activator -3, sEH inh 3 and CYP2C9 activ 0.8.
Screening Cc1ccc(-c2cc(C(F)(F)F)n3nc(C(=O)NCCCn4ccnc4)cc3n2)cc1C returned CYP2C19 inhib 88*, CYP2C9 inh 80*, CYP2C19 act 0.1, sEH activator 10, sEH inh -7 and CYP2C9 activ 0.2.
`Cc1[nH]c2ccccc2c1Cc1nnc(SCC(=O)NCc2ccco2)o1` gave CYP2C19 inhib 47, CYP2C9 inh -158, CYP2C19 act 0.5 and CYP2C9 activ 2.6*.
Screening COC(=O)C(C#N)c1nc2ccccc2nc1N1CCN(Cc2ccc3c(c2)OCO3)CC1 (stereo not drawn) returned CYP2C19 inhib 50*, CYP2C9 inh 47, CYP2C19 act 0.5 and CYP2C9 activ 0.5.
For CCn1c(COc2cccc(C)c2C)nnc1SCC(=O)N1CCN(c2ccc(OC)cc2)CC1 the results were CYP2C19 inhib 6, CYP2C9 inh -4, CYP2C19 act 0.9, sEH activator 0, sEH inh -1 and CYP2C9 activ 1.
CC1=NN(c2ccccc2)C(=O)C1C(=O)c1ccc(Cl)cc1 (stereo not drawn) was read as CYP2C19 inhib -4, CYP2C9 inh 93*, CYP2C19 act 1, sEH activator 0, sEH inh -1 and CYP2C9 activ 0.1.
Screening O=S(=O)(NCC1CCCO1)c1cc(Br)c(Br)s1 (stereo not drawn) returned CYP2C19 inhib 66*, CYP2C9 inh -97, CYP2C19 act 0.3 and CYP2C9 activ 2*.
`O=C(CCN1C(=O)c2ccccc2C1=O)Nc1cccc(S(=O)(=O)N2CCCCC2)c1` gave CYP2C19 inhib 81*, CYP2C9 inh 92*, CYP2C19 act 0.2, sEH activator -16, sEH inh 14 and CYP2C9 activ 0.1.
For CCn1c(=O)cc(SCC(=O)NCC2CCCO2)c2ccccc21 (stereo not drawn) the results were CYP2C19 inhib 13, CYP2C9 inh -275, CYP2C19 act 0.9, sEH activator 6, sEH inh -5 and CYP2C9 activ 3.8*.
For CCOC(=O)c1ccc(N2CC(O)=C(c3nc4ccccc4c(=O)[nH]3)C2=N)cc1 the results were CYP2C19 inhib 41, CYP2C9 inh -42, CYP2C19 act 0.6, sEH activator 6, sEH inh -2 and CYP2C9 activ 1.4.
Screening C=CCN1C(=NC(=O)CC)SC2CS(=O)(=O)CC21 (stereo not drawn) returned CYP2C19 inhib -4, CYP2C9 inh 4, CYP2C19 act 1, sEH activator -6, sEH inh 7 and CYP2C9 activ 1.
O=C(CN1CCN(c2ccc(F)cc2)CC1)N1CCOCC1 was read as CYP2C19 inhib 28, CYP2C9 inh 17, CYP2C19 act 0.7, sEH activator -8, sEH inh 8 and CYP2C9 activ 0.8.
COc1ccc(Nc2ncc3c(n2)CC(c2ccccc2)CC3=O)cc1 (stereo not drawn) was read as CYP2C19 inhib 22, CYP2C9 inh 36, CYP2C19 act 0.8 and CYP2C9 activ 0.6.
`COC(=O)c1cc(NC(=O)c2nccnc2C(=O)O)cc(C(=O)OC)c1` gave CYP2C19 inhib -19, CYP2C9 inh 2, CYP2C19 act 1.2, sEH activator -9, sEH inh 10 and CYP2C9 activ 1.
`O=C(NCc1ccccn1)C1CCC(=O)N1C1CCCCC1` (stereo not drawn) gave CYP2C19 inhib -3, CYP2C9 inh -12, CYP2C19 act 1, sEH activator 6, sEH inh -8 and CYP2C9 activ 1.1.
Screening CC(C)CC(NC(=O)OC(C)(C)C)C(=O)NCc1ccccc1 (stereo not drawn) returned CYP2C19 inhib 47, CYP2C9 inh 21, CYP2C19 act 0.5, sEH activator -4, sEH inh 6 and CYP2C9 activ 0.8.
For COC(=O)c1c(C)[nH]c(C)c1-c1ccc(C)cc1 the results were CYP2C19 inhib 82*, CYP2C9 inh 38, CYP2C19 act 0.2, sEH activator 20, sEH inh -27 and CYP2C9 activ 0.6.
O=C(CCCC(=O)N(CC(=O)NC1CCCC1)Cc1ccc(F)cc1)Nc1ccccn1 was read as CYP2C19 inhib 44, CYP2C9 inh 52*, CYP2C19 act 0.6 and CYP2C9 activ 0.5.
For Cc1nn(C)c(C)c1NS(=O)(=O)c1ccccc1 the results were CYP2C19 inhib 27, CYP2C9 inh 7, CYP2C19 act 0.7, sEH activator 10, sEH inh -10 and CYP2C9 activ 0.9.
